± gives the standard deviation.
system: MILI (PIWIL2) piRISC loaded with L1MC piRNA (26 nt); experiment: pre-steady-state target cleavage rate (min^-1); guide: L1MC piRNA 5'p-UAACUAAAUACUAUGCAAGCUGUAGG; MIWI and MILI are mouse PIWI proteins and EfPiwi is from a freshwater sponge; tags in brackets are library labels; higher = faster piRNA-guided slicing of the target; conditions: auxiliary factor: none (no GTSF1)
Outline: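 Sequencing of uncleaved targets, normalised to depth and to weakly complementary targets, was the readout of this Cleave-'n-Seq assay. A transcribed, DNA-blocked target RNA library (0.1 nM) was mixed with 1 nM active affinity-purified piRISC carrying one synthetic guide, with or without 500 nM GTSF1 partner protein, in HEPES–potassium acetate buffer at 33 °C for 0–8 or 0–960 min. Three trials were pooled, k3 was capped at 0.0001 min^-1, and a burst-and-steady-state fit gave the pre-steady-state cleavage rate.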

Sequence | pre-steady-state target cleavage rate
UCCUGGAUGUCGAUGCAUAGUAAAUAGUUA | 0.00231 ± 0.0023
UCCUGGAUGUCGAUGCAUAGUGAUUUAGUUA | 0.00429 ± 0.0023
UCCUGGUACAGCUUGCAAUGUAUUUAGUUA | 0.0121 ± 0.0029
UCCUGGAUGUCGAUGCAUAGUAUAUAGUUA | 0.00598 ± 0.0024
UCCUGCUACAGGUUGCAUAGUAUUUAGAUA | 0.00283 ± 0.0027
UCCUGGAUGUCGUUGCAUAGUAUUUAGUUU [g2:g18:cont:t1U] | 0.0134 ± 0.0037
UCCUGGAUGUCCUUGCUUAGUAUUUUGUUA | 0.00384 ± 0.003
UCCUGCUACAGCUUGCAUAUUAUUUAGUUA | 0.00413 ± 0.0024
UCCUGGUACAGCAUGCAUAGUAUUUUGUUA | 0.00364 ± 0.0034
UCCUGGAUGAGGUUGCAUUGUAUUUAGUUA | 0.00431 ± 0.0027
UCCUGGAUGUCGAUGCAUAGUACUUUAGUUA | 0.00479 ± 0.0029
UCCUGGAUGUCCUUGCAUAGUUUUAAGUUA | 0.00312 ± 0.0026
UCCUGGAUGUCGUUGCAUAGUAUCUUAGUUA | 0.00848 ± 0.0026
UCCUGGAUGUCCUUGAUAGUAUUUAGUUA | 0.00337 ± 0.0019
UCCUCCAUCAGCUUGCAUAGUAUUUAGUAA | 0.00315 ± 0.0022
UCCUGGAACAGCUUCCAAAGUAUUUAGUUA | 0.00525 ± 0.0018

— the supplement of paper PMC10338343
